Laboratory results: PubChem BioAssay (NCI)
About 83,000 compounds went through this panel and 20% of them were active in at least one assay; those are over-represented in the sample as a whole.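 Single-dose data. Exposure time 48 hours. Values below 10 considered active.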 The source made the active and inactive calls.

Assays:
Experiment in all cases: NCI-60 one-dose screen, 48 h (100 = growth as untreated, 0 = no growth, -100 = all killed)
Conditions in all cases: 10 µM
DU-145 prostate = test system: DU-145 prostate
K-562 leukemia = test system: K-562 leukemia
MALME-3M melanoma = test system: MALME-3M melanoma
MDA-MB-231 breast = test system: MDA-MB-231 breast
RXF 393 renal = test system: RXF 393 renal
SF-268 CNS = test system: SF-268 CNS
SF-539 CNS = test system: SF-539 CNS
UACC-257 melanoma = test system: UACC-257 melanoma
SF-295 CNS = test system: SF-295 CNS
M14 melanoma = test system: M14 melanoma

Measured: growth

c1ccc(Sc2ccccc2)cc1
inactive: DU-145 prostate 105% | K-562 leukemia 112% | MALME-3M melanoma 94.4% | MDA-MB-231 breast 109% | RXF 393 renal 114% | SF-268 CNS 97% | SF-539 CNS 103% | UACC-257 melanoma 88.3%

COc1cccc(COC(=O)Nc2ccccc2)c1OC
inactive: DU-145 prostate 104% | K-562 leukemia 102% | MALME-3M melanoma 105% | MDA-MB-231 breast 104% | RXF 393 renal 95.8% | SF-268 CNS 114% | SF-295 CNS 88.5% | SF-539 CNS 107% | M14 melanoma 105%

O=C(OCC(O)C1OC(c2ccccc2)OC(COC(=O)c2ccccc2)C1O)c1ccccc1 (stereo unspecified)
inactive: DU-145 prostate 118% | K-562 leukemia 101% | MALME-3M melanoma 105% | MDA-MB-231 breast 107% | RXF 393 renal 96.3% | SF-268 CNS 110% | SF-295 CNS 77.3% | SF-539 CNS 103% | M14 melanoma 110%

Cc1ccc(CCCC(=O)O)c(C)c1
inactive: DU-145 prostate 107% | K-562 leukemia 97.8% | MALME-3M melanoma 105% | MDA-MB-231 breast 108% | RXF 393 renal 100% | SF-268 CNS 104% | SF-295 CNS 98.5% | SF-539 CNS 96.5% | M14 melanoma 107%

C1CNC(C2=NCCN2)=N1
inactive: DU-145 prostate 100% | K-562 leukemia 90.4% | MALME-3M melanoma 101% | MDA-MB-231 breast 107% | RXF 393 renal 113% | SF-268 CNS 94% | SF-295 CNS 101% | SF-539 CNS 98.5% | M14 melanoma 103%

O=[N+]([O-])c1ccccc1S(=O)c1ccccc1[N+](=O)[O-]
inactive: DU-145 prostate 106% | K-562 leukemia 47.9% | MALME-3M melanoma 90.4% | MDA-MB-231 breast 74% | RXF 393 renal 111% | SF-268 CNS 88.1% | SF-295 CNS 79% | SF-539 CNS 113% | M14 melanoma 95.9%

CC1NC(=O)NC1CCCCCC(=O)O (stereo unspecified)
inactive: DU-145 prostate 108% | K-562 leukemia 125% | MALME-3M melanoma 106% | MDA-MB-231 breast 91.4% | RXF 393 renal 105% | SF-268 CNS 96.5% | SF-539 CNS 105% | UACC-257 melanoma 86.6% | M14 melanoma 95%

C=CCNc1nnc(C)s1
inactive: DU-145 prostate 118% | K-562 leukemia 106% | MALME-3M melanoma 106% | MDA-MB-231 breast 102% | SF-268 CNS 119% | SF-295 CNS 115% | SF-539 CNS 99.9%

Cc1ccncc1C(N)=O
inactive: DU-145 prostate 106% | K-562 leukemia 101% | MALME-3M melanoma 106% | MDA-MB-231 breast 116% | SF-268 CNS 98.2% | SF-295 CNS 120% | SF-539 CNS 95.7% | UACC-257 melanoma 110% | M14 melanoma 103%

NC(CSC(c1ccccc1)(c1ccccc1)c1ccccc1)C(=O)O (stereo unspecified)
inactive: DU-145 prostate 29.9% | K-562 leukemia 14.5% | MALME-3M melanoma 51.1% | SF-268 CNS 43.3% | SF-539 CNS 10.3% | UACC-257 melanoma 52.3% | M14 melanoma 13.6%
active: MDA-MB-231 breast 4.8% | RXF 393 renal 3.38%

CC(C)(O)C#CC#CC(C)(C)O
inactive: DU-145 prostate 113% | K-562 leukemia 93.6% | MALME-3M melanoma 107% | MDA-MB-231 breast 105% | SF-268 CNS 106% | SF-295 CNS 95.1% | SF-539 CNS 93.8% | UACC-257 melanoma 94.4% | M14 melanoma 107%

O=S(=O)(Cc1ccccc1)c1ccccc1
inactive: DU-145 prostate 107% | K-562 leukemia 103% | MALME-3M melanoma 106% | MDA-MB-231 breast 121% | RXF 393 renal 102% | SF-268 CNS 101% | SF-539 CNS 97.7% | UACC-257 melanoma 107% | M14 melanoma 104%

CCS(=O)(=O)c1cc(=O)[nH]c(=O)[nH]1
inactive: DU-145 prostate 109% | K-562 leukemia 128% | MALME-3M melanoma 56.9% | MDA-MB-231 breast 101% | SF-268 CNS 105% | SF-295 CNS 122% | SF-539 CNS 111% | UACC-257 melanoma 44.4% | M14 melanoma 87.1%

Cc1ccc(Cl)cc1N1C(=O)CC(Sc2ccccc2N)C1=O (stereo unspecified)
inactive: DU-145 prostate 123% | K-562 leukemia 118% | MALME-3M melanoma 138% | MDA-MB-231 breast 108% | RXF 393 renal 92.5% | SF-295 CNS 111% | SF-539 CNS 105% | UACC-257 melanoma 88.4% | M14 melanoma 118%

COc1cccc(O)c1O
inactive: DU-145 prostate 27% | K-562 leukemia 78.4% | MALME-3M melanoma 67% | MDA-MB-231 breast 85.5% | RXF 393 renal 72.7% | SF-295 CNS 104% | SF-539 CNS 20.6% | UACC-257 melanoma 72.3% | M14 melanoma 44.6%

COC(=O)CCCCC1=CCC2C(=O)C=C(O)C2C1 (stereo unspecified)
inactive: DU-145 prostate 104% | K-562 leukemia 90.9% | MALME-3M melanoma 106% | MDA-MB-231 breast 106% | RXF 393 renal 103% | SF-268 CNS 104% | SF-539 CNS 99.8% | M14 melanoma 109%

Nc1nc(N)c2cc(S(=O)(=O)c3cccc(C(F)(F)F)c3)ccc2n1
inactive: DU-145 prostate 48% | K-562 leukemia 17.7% | MALME-3M melanoma 63.8% | MDA-MB-231 breast 67.9% | RXF 393 renal 62.2% | SF-268 CNS 29.2% | SF-539 CNS 51.4% | UACC-257 melanoma 43.7% | M14 melanoma 44.5%

Sc1ccc(Nc2c3ccccc3nc3ccccc23)cc1
inactive: DU-145 prostate 104% | K-562 leukemia 32% | MALME-3M melanoma 86% | MDA-MB-231 breast 98% | SF-268 CNS 102% | SF-295 CNS 26.5% | SF-539 CNS 95.5% | UACC-257 melanoma 68.1% | M14 melanoma 96.8%

Cc1ccc(S(=O)(=O)O)c(C)c1
inactive: DU-145 prostate 108% | K-562 leukemia 98.8% | MALME-3M melanoma 88.4% | MDA-MB-231 breast 116% | RXF 393 renal 117% | SF-268 CNS 114% | SF-539 CNS 101% | UACC-257 melanoma 108%

Nc1ccc(N=Nc2ccc(O)cc2)c(N)n1
inactive: DU-145 prostate 79.3% | K-562 leukemia 39.2% | MALME-3M melanoma 72% | MDA-MB-231 breast 73.7% | RXF 393 renal 91.6% | SF-268 CNS 73.1% | SF-539 CNS 66.5% | UACC-257 melanoma 97.9% | M14 melanoma 70.9%

CCCCCCCCCCC1CO1 (stereo unspecified)
inactive: DU-145 prostate 108% | K-562 leukemia 102% | MALME-3M melanoma 103% | MDA-MB-231 breast 111% | RXF 393 renal 103% | SF-268 CNS 106% | SF-539 CNS 105% | UACC-257 melanoma 96.4% | M14 melanoma 108%

O=C(O)CCCCNC(=O)c1ccccc1
inactive: DU-145 prostate 110% | K-562 leukemia 89.3% | MALME-3M melanoma 110% | MDA-MB-231 breast 99.1% | SF-268 CNS 102% | SF-295 CNS 95.1% | SF-539 CNS 99.8% | UACC-257 melanoma 107% | M14 melanoma 98.8%

CCN(CC)CCCC(C)Nc1ccnc(/C=C/c2ccc(Cl)cc2)c1 (stereo unspecified)
inactive: DU-145 prostate 49.6%
active: K-562 leukemia 0.277% | MALME-3M melanoma -60.6% | MDA-MB-231 breast -28.3% | RXF 393 renal -61.8% | SF-268 CNS 9.89% | SF-539 CNS -69.2% | UACC-257 melanoma -77.7% | M14 melanoma -85.9%

O=C(O)c1ccccc1NCc1ccco1
inactive: DU-145 prostate 118% | K-562 leukemia 104% | MALME-3M melanoma 108% | MDA-MB-231 breast 104% | SF-268 CNS 111% | SF-295 CNS 114% | SF-539 CNS 103% | UACC-257 melanoma 143% | M14 melanoma 102%

CN(C)/N=C/c1ccccc1O
inactive: DU-145 prostate 125% | K-562 leukemia 120% | MALME-3M melanoma 109% | MDA-MB-231 breast 106% | SF-268 CNS 106% | SF-295 CNS 112% | SF-539 CNS 94.6% | UACC-257 melanoma 109% | M14 melanoma 106%

C#CC(C)(O)c1ccc(Cl)cc1 (stereo unspecified)
inactive: DU-145 prostate 112% | K-562 leukemia 91.3% | MALME-3M melanoma 125% | MDA-MB-231 breast 102% | SF-268 CNS 103% | SF-295 CNS 90.8% | SF-539 CNS 96.3% | UACC-257 melanoma 101% | M14 melanoma 98.8%

CCC/C=C(/C(C)=O)C(=O)OCC
inactive: DU-145 prostate 114% | K-562 leukemia 104% | MALME-3M melanoma 118% | MDA-MB-231 breast 105% | SF-268 CNS 84.5% | SF-295 CNS 282% | SF-539 CNS 117% | UACC-257 melanoma 81.2% | M14 melanoma 118%

O=C1OC[C@H]2[C@H](c3ccc(O)c(O)c3)c3cc(O)c(O)cc3C[C@H]12
inactive: DU-145 prostate 108% | K-562 leukemia 180% | MALME-3M melanoma 140% | MDA-MB-231 breast 129% | SF-268 CNS 116% | SF-295 CNS 124% | SF-539 CNS 122% | UACC-257 melanoma 147% | M14 melanoma 120%

COc1cc(CN)ccc1O
inactive: DU-145 prostate 91.2% | K-562 leukemia 71.7% | MALME-3M melanoma 79.3% | MDA-MB-231 breast 86.9% | RXF 393 renal 95% | SF-268 CNS 100% | SF-539 CNS 94.9% | UACC-257 melanoma 94.1% | M14 melanoma 101%
